Sampled rows, rich in hits. Any-hit rate of the full collection: about 9.4%.
ALDH1A1 block: inhibitors of human aldehyde dehydrogenase 1A1; P00352; Purified ALDH1A1, NADH fluorescence, propionaldehyde substrate; Potency, µM (highest dose often 75.3 µM), usual class: inhibitors; 220,000 compounds, 7.3% hits; active = well fitted inhibition curve with a large enough effect, not every such curve was filed as active; inconclusive = small, poorly fitted or top-dose-only effect, or another doubt; inactive = no such curve, though single readings can be large or run the other way
HTT aggregate: reduces HttQ103-GFP aggregates in PC12 cells | PC12 HttQ103-GFP aggregates, Acumen cytometry, 40 h | Potency, µM (highest dose often 46.1 µM), hits mostly inhibitors | 220,000 compounds, 1.1% hits; note: nearly all actives have a fitted effect of over 60% in size
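Multiplexed with ATP-based cell death, this channel scores GFP aggregates in PC12 cells expressing inducible HTTex1-Q103-GFP. Induction used 100 nM tebufenozide; compounds were tested in concentration series.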
IMPase Li cell: IMPase inhibition in cells with lithium potentiation | CHO-M1 cells, IP1 TR-FRET (IP-One), carbachol + lithium | Potency, µM (top dose mostly 59.4 µM), hits mostly inhibitors | 210,000 compounds, 0.35% hits | AID 1457;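 note: IP1 builds up when IMPase is blocked and the TR-FRET signal falls; nearly all actives have a fitted effect of over 50% in size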
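Readout is a homogeneous TR-FRET IP1 immunoassay (Ex 320, Em 665 and 620), where raised cytosolic IP1 lowers signal. Cells were CHO-M1 treated 30 min at 37C with test compounds plus a little lithium; AC50 values came from Hill-equation fitting.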
HPGD inh: blocks human HPGD enzyme activity | AID 894 | 150,000 compounds, 4.3% hits | purified HPGD, NADH fluorescence kinetic, PGE2 substrate | Potency, µM, hits mostly inhibitors; active = well fitted inhibition curve with a large enough effect, not every such curve was filed as active; inconclusive = small, poorly fitted or top-dose-only effect, or another doubt; inactive = no such curve, though single readings can be large or run the other way
Target sequence (P15428 whole entry, looked up): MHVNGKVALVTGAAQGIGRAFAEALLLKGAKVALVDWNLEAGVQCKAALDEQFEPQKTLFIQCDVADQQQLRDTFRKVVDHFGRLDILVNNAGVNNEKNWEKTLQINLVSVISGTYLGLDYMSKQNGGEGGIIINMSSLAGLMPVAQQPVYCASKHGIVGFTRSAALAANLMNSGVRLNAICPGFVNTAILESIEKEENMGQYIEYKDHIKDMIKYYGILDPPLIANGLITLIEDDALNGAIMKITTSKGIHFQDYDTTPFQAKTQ
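NADH formation kinetics: reaction with 30 uM PGE2 and 1 mM NAD+ (final), 20 nM enzyme, Tris-HCl pH 8 with Tween 20, after 15 min compound preincubation at room temperature. Fluorescence change, last versus first of five reads.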
IMPase inh: IMPase inhibition in cells | P97697 | CHO-M1 cells, IP1 accumulation, HTRF TR-FRET ratio | inhibition (IP1 accumulation), % at 46.1 µM | 120,000 tested, under 10 active | AID 901; active = well fitted curve in the direction sought with a large enough effect in the signal ratio, not every such curve was filed as active; inconclusive = small, poorly fitted or top-dose-only effect, or a change in a side signal; inactive = no such curve, though single readings can be large or run the other way; the % refers to the signal ratio;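 note: cells stimulated with carbachol in lithium chloride buffer; higher means more IMPase inhibition seen as more IP1 and lower FRET ratio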
Target sequence (P97697 whole entry, looked up): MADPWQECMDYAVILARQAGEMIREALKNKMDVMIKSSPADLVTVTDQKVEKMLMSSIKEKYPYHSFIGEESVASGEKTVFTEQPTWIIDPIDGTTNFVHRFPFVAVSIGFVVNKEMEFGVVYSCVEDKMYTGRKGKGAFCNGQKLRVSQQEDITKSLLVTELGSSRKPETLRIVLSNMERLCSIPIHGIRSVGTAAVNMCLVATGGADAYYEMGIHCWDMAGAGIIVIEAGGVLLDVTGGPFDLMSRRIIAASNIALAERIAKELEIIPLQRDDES
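The IP-One HTRF competitive assay in carbachol-stimulated CHO-M1 cells quantifies cellular IP1. Compounds spanned up to 46 uM final, and activity is expressed as AC50 from concentration-response fits of the ratio and donor data.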
HTT cytoprotect: Huntington cell model cytoprotection by ATP luminescence | PC12 HTT-Q103 induced, cytoprotection, ATP luminescence, 40 h | Potency, µM (titrated, usually from 56.4 µM), hits mostly activators | 230,000 compounds, 0.14% hits; note: nearly all actives have a fitted effect of over 45% in size
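Compounds were screened for protection of PC12 cells against cell death after tebufenozide induction (100 nM final) of mutant Huntingtin exon 1 (Q103) fused to GFP.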
Hits are given with their value; n = inactive; u = inconclusive; x = no result shown; ! = repeats disagree; [ ] = dose if it differs, or a comment. Unless noted, calls come from the whole dose curve; as a rule, active = well fitted curve in the direction sought with a large enough effect; inconclusive = small, poorly fitted or top-dose-only effect, or another doubt; inactive = no such curve, though single readings can be large; an effect the other way counts as inactive or inconclusive.

SMILES	ALDH1A1 block	HTT aggregate	IMPase Li cell	HPGD inh	IMPase inh	HTT cytoprotect
CCN(CC)S(=O)(=O)c1ccc(NN=C(C#N)C#N)cc1	n	n	n	14.1µM	x	x
CN1CCN(C(=O)COc2ccc(S(=O)(=O)N(C)Cc3ccccc3)cc2)CC1	u	n	n	14µM	n	n
CC(=O)OC[C@]12CCC(C)=C[C@H]1O[C@@H]1[C@H](O)[C@@H](OC(C)=O)[C@@]2(C)[C@]12CO2	x	0.1µM	x	x	x	n[10 µM]
CCOc1cc(/C=C2\C(=O)NC(=O)N(C)C2=O)cc([N+](=O)[O-])c1O	x	n[9.22 µM]	x	x	x	n[10 µM]
Cc1ccc2cc3c(ccc4ccccc43)c3c2c1CC3	u	x	n	x	x	n
CCCCCCCCC(=O)NCc1ccc(O)c(OC)c1	n	n	n	n	n	n
CN1CCC(O)(c2ccccc2)C(C(=O)c2ccccc2)C1 (stereo not given)	0.141µM	n	n	n	n	n
FC(Cl)(Cl)Cl	n	x	n	n	x	n
c1ccc(-c2ccc(C(c3ccccc3)n3ccnc3)cc2)cc1 (stereo not given)	22.4µM	n	n	u	x	n
Cc1ccc(/C=C2/C(=O)NC(=O)N(CCc3ccc(F)cc3)C2=O)o1	5.62µM	n	n	3.55µM	n	n
O=C/C=C/c1ccccc1	13µM!	n	n	n	x	n
O=C1C[C@@H]2OCC=C3CN4CC[C@]56c7ccccc7N1[C@H]5[C@@H]2[C@H]3C[C@@H]46	x	x	x	x	x	n
Clc1ccc(C(Cl)(Cl)Cl)cc1Cl	n	x	n	n	x	n
O=[N+]([O-])c1ccc(N2CCNCC2)cc1NCc1ccco1	28µM	n	n	n	x	x
COc1ccc(N2C(=O)NC(=O)/C(=C/c3ccc([N+](=O)[O-])s3)C2=O)cc1	x	n[9.22 µM]	x	x	x	n[10 µM]
O=C(c1cc2c(s1)CCCC2)N1CCC2(CC1)OCCO2	11.2µM	n	n	25.1µM	n	n[0.074 µM]
c1ccc(N=NNc2ccccc2)cc1	n	x	n	n	x	n
O=C1NC(=O)N(c2ccccc2)C(=O)/C1=C\c1ccccc1[N+](=O)[O-]	x	n[9.22 µM]	x	x	x	n[10 µM]
CC(C)(C)[C@]1(O)C[C@@H]2OC(=O)CC23C(=O)O[C@@H]2OC(=O)[C@H](O)C231 (stereo not given in full)	n	x	n	n	x	n
CCCCC/C=C\C/C=C\C/C=C\C/C=C\CCCC(=O)O	7.94µM!	x	n	15.8µM!	n	u
S=c1[nH]c2cc(Br)cnc2[nH]1	3.2µM	n[9.22 µM]	x	x	x	n[10 µM]
NC(=O)c1ncn([C@H]2O[C@@H](CO)[C@@H](O)[C@@H]2O)n1	n	x	n	n	n	u
CCOc1cc(CNCCc2c[nH]c3ccccc23)cc(Cl)c1OCC	n	n	n	n	x	n[10 µM]
CCOc1ccc(-n2c(O)c(N=Nc3c(C)n(C)n(-c4ccccc4)c3=O)c(=O)[nH]c2=O)cc1	16µM	n[9.22 µM]	x	x	x	n[10 µM]
CC(=O)NC(Cc1ccc(N(CCCl)CCCl)cc1)C(=O)NC(CC(C)C)C(=O)O (stereo not given)	2.2µM	n[9.22 µM]	n	x	x	n[10 µM]
SMILES	ALDH1A1 block	HTT aggregate	IMPase Li cell	HPGD inh	IMPase inh	HTT cytoprotect
CCC(C)=O	u	x	n	n	x	n
N[C@@H](Cc1cc(I)c(O)c(I)c1)C(=O)O	11µM!	n	n	n	x	n
S=c1[nH]c2ccccc2[nH]1	u	n	n	n	x	n
CCOP(=S)(OCC)Oc1cc(C)oc(=O)c1Cl	1µM	n[9.22 µM]	x	x	x	n[10 µM]
CCOP(=S)(OCC)Oc1ccc2c(C)c(Cl)c(=O)oc2c1	u	n	n	u	x	n
COC(=O)[C@@H]1C[C@H](OC(C)=O)C(=O)[C@H]2[C@@]1(C)CC[C@H]1C(=O)O[C@H](c3ccoc3)C[C@]21C	n	x	n	n	x	n
C[C@@](Br)(C(=O)O)[C@H](Br)C(=O)O	n[13.5 µM]	x	n	n	x	n[10 µM]
O=C(O)c1ccccc1-c1c2cc(Br)c(=O)cc-2oc2[c]([Hg])c(O)c(Br)cc12	4.47µM	5.01µM	n	2.24µM	n	n
O=C(c1ccc2c(c1)ncn2C1CCCCCC1)N1CCC2(CC1)OCCO2	n	n	n	14µM	n	n
C#CCN[C@@H](C)Cc1ccccc1	x	x	x	x	n	n[1.9 µM]
O=S(=O)(NCCO)c1cc[c]([Sb])cc1	n[13.5 µM]	x	n	n	x	x
CC(C)C[C@H](NP(=O)(O)O[C@@H]1O[C@@H](C)[C@@H](O)[C@@H](O)[C@H]1O)C(=O)N[C@@H](Cc1c[nH]c2ccccc12)C(=O)O	x	x	x	x	n	n[1.9 µM]
COc1ccc(/C=C/C(=O)N2CC3C[C@@H](C2)Cn2c3cccc2=O)cc1OC	n	x	n	u	x	n
CCOP(=S)(OCC)Oc1cc(C)oc(=O)c1	7.9µM	n[9.22 µM]	x	x	x	n[10 µM]
NC(=O)CI	28.2µM	x	n	u	n	n[1.9 µM]
COc1ccc(C2SCC(=O)Nc3c2c(C)nn3-c2ccccc2)cc1 (stereo not given)	n	n	n	12.6µM	n	n
O=C1NC(=O)N(Cc2ccccc2)C(=O)/C1=C/C=C/c1ccco1	x	n[9.22 µM]	x	x	x	n[10 µM]
C=CCn1c(O)c(N=Nc2c(C)n(C)n(-c3ccccc3)c2=O)c(=O)[nH]c1=S	u	n	n	n	x	x
COc1ccc(N2C(=O)/C(=C/C=C/c3ccccc3[N+](=O)[O-])C(=O)NC2=S)cc1	8.9µM	n	n	x	x	n
CN[C@@H](CC(C)C)C(=O)N[C@@H]1C(=O)N[C@H](CC(N)=O)C(=O)N[C@@H]2C(=O)N[C@H]3C(=O)N[C@H](C(=O)N[C@H](C(=O)O)c4cc(O)cc(O)c4-c4cc3ccc4O)[C@H](O)c3ccc(c(Cl)c3)Oc3cc2cc(c3O[C@H]2O[C@@H](CO)[C@@H](O)[C@@H](O)[C@@H]2O[C@@H]2C[C@](C)(N)[C@H](O)[C@H](C)O2)Oc2ccc(cc2Cl)[C@@H]1O	n	n	n	n	n	n
CC(C)(C)NCC1(CO)SC(N)=NC1=O (stereo not given)	n	22µM	n	n	n	n
COc1cc(/C=C2/C(=O)NC(=O)N(c3ccccc3)C2=O)ccc1O	u	n	n	u	x	x
COc1ccc2c(c1)CC[C@@H]1[C@@H]2CC[C@]2(C)[C@@H](NCCCCCCN3C(=O)C=CC3=O)CC[C@@H]12	n	x	n	x	x	x
Cc1c(C(=O)c2ccc3ccccc3c2)c2cccc3c2n1[C@H](CN1CCOCC1)CO3	n	x	n	n	n	u
Cc1cc(NC(=O)CCl)on1	3.55µM	n	n	x	x	n
CCCCC/C=C\C[C@@H](/C=C/C=C\C/C=C\CCCC(=O)O)OO	n	x	n	n	x	n
CN1Cc2ccccc2[C@@H]2c3cccc4[nH]cc(c34)C[C@H]21	16µM!	x	n	n	n	n
CC1=NN(c2ccccc2)C(=O)[C@@H]1N=Nc1ccc([As](=O)(O)O)c(O)c1	3.55µM	x	n	n	x	n[10 µM]
CCCOC(=O)c1cc2c(cn1)[nH]c1ccccc12	u	x	n	x	x	n

Screening data deposited in PubChem by National Center for Advancing Translational Sciences (NCATS).
